Source: PubChem BioAssay (NCI)
About 83,000 compounds went through this panel and 20% of them were active in at least one assay; those are over-represented in the sample as a whole.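 Growth was measured after 48 h exposure to one concentration of compound in 96-well plates. Values under 10 count as active.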 Values without a mark were called inactive. Calls of active or inactive are those of the source.

What was measured:
Experiment in all cases: NCI-60 one-dose screen, 48 h (100 = growth as untreated, 0 = no growth, -100 = all killed)
Settings in all cases: 10 µM unless noted
[1] = tested on: SR leukemia
[2] = tested on: RPMI-8226 leukemia
[3] = tested on: OVCAR-8 ovarian
[4] = tested on: OVCAR-5 ovarian
[5] = tested on: SK-OV-3 ovarian
[6] = tested on: IGROV1 ovarian
[7] = tested on: OVCAR-3 ovarian
[8] = tested on: HS 578T breast
[9] = tested on: NCI/ADR-RES ovarian
[10] = tested on: OVCAR-4 ovarian

SMILES | growth [1] | growth [2] | growth [3] | growth [4] | growth [5] | growth [6] | growth [7] | growth [8] | growth [9] | growth [10]
COc1cc(/C=C/C(=O)c2ccc(Oc3ncnc4ccccc34)cc2)cc(OC)c1OC | 38.1% | 24.3% | 74.9% | 88.2% | 83.6% | 66.5% | 35.6% | 97.1% | – | –
C#C[C@H](O)/C=C/CCCCCCC#C[C@H](O)CC[C@@H](O)C#CCCCCCC/C=C/[C@@H](O)C#C | -22.8% (active) | 21.3% | 89.1% | 111% | 105% | -37.6% (active) | 96% | 95.9% | 54.5% | –
CCCCOc1nc2ccc(Cl)cc2cc1/C=C/C(=O)/C=C/c1ccc(Cl)cc1 | 20.3% | 0.229% (active) | 70.2% | 107% | 92.5% | 45.8% | 51.1% | 76.8% | 100% | –
CC(=O)Nc1ccc(OC(=O)c2ccccc2O)cc1 | 96.9% | 101% | 110% | – | 105% | 115% | 110% | 99.4% | 102% | 105%
